{"source": "the supplement of paper PMC4237247", "note": "Counter-ions that a name gives are not always drawn.", "data": [{"system": "HeLa", "assay": "percent cells in G2/M phase; higher = more G2/M arrest", "conditions": "10 µM; 20 h", "method": "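HTS of 79,827 drug-like compounds at 10 uM. HeLa cells in 384-well plates were treated for 20 h, fixed, stained with Vybrant DyeCycle Green and scanned on an Acumen eX3 cytometer to give per-well cell cycle profiles (% cells in each phase). The plate Z' was 0.51. Only hits are listed: G1 hits >4 SD and S hits >5 SD from the mean.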", "units": {"percent cells in G2/M phase": "%"}, "values": [{"smiles": "COc1ccc(CSc2nncn2N)cc1", "note": "(hit class: S-phase inhibitor)", "percent cells in G2/M phase": 15.1}, {"smiles": "c1ccc2c(c1)Nc1nc3ccccc3nc1O2", "note": "(hit class: G1-phase inhibitor)", "percent cells in G2/M phase": 21.4}, {"smiles": "COc1c(C)c2c(c(O)c1C/C=C(\\C)CCC(=O)O)C(=O)OC2", "note": "[Mycophenolic acid] (hit class: S-phase inhibitor)", "percent cells in G2/M phase": 28.6}, {"smiles": "Cc1cc([N+](=O)[O-])ccc1NCc1ccc(F)c(F)c1", "note": "(hit class: G1-phase inhibitor)", "percent cells in G2/M phase": 18.3}, {"smiles": "Cc1cc(N2CCCCC2)c(F)cc1[N+](=O)[O-]", "note": "(hit class: S-phase inhibitor)", "percent cells in G2/M phase": 22.3}, {"smiles": "Nc1ccn([C@H]2CC[C@@H](CO)O2)c(=O)n1", "note": "[Zalcitabine] (hit class: S-phase inhibitor)", "percent cells in G2/M phase": 29.8}, {"smiles": "CC(=O)C1=C(O)C(=O)N(CC(=O)O)C1c1ccccc1F", "note": "(configuration not stated) (hit class: S-phase inhibitor)", "percent cells in G2/M phase": 12.9}, {"smiles": "CC[C@@H](C(=O)[C@@H](C)[C@@H](O)[C@H](C)CCc1ccc(C)c(O)c1C(=O)O)[C@H]1O[C@](CC)([C@H]2CC[C@](O)(CC)[C@H](C)O2)C[C@@H]1C", "note": "[Lasalocid sodium salt] (hit class: G1-phase inhibitor)", "percent cells in G2/M phase": 16.8}, {"smiles": "COc1ccc(C(=O)c2coc3ccc(OC)cc3c2=O)cc1", "note": "(hit class: G1-phase inhibitor)", "percent cells in G2/M phase": 19}, {"smiles": "O=C(COc1ccc(Cl)cc1)NC(Cc1c[nH]c2ccccc12)C(=O)O", "note": "(configuration not stated) (hit class: G1-phase inhibitor)", "percent cells in G2/M phase": 20.6}, {"smiles": "CCN(CC)Cc1c(O)ccc2c(=O)c(-c3ccccc3)coc12", "note": "(hit class: S-phase inhibitor)", "percent cells in G2/M phase": 17}, {"smiles": "COc1[nH]c2ccccc2c1C=NO", "note": "(hit class: S-phase inhibitor)", "percent cells in G2/M phase": 12.8}, {"smiles": "C[C@@H]1C[C@H]2[C@@H]3C[C@H](F)C4=CC(=O)C=C[C@]4(C)[C@@]3(Cl)[C@@H](O)C[C@]2(C)[C@H]1C(=O)COC(=O)C(C)(C)C", "note": "[Clocortolone pivalate] (hit class: S-phase inhibitor)", "percent cells in G2/M phase": 30.1}, {"smiles": "O=C1c2c(O)ccc(O)c2C(=O)c2c(NCCNCCO)ccc(NCCNCCO)c21", "note": "[Mitoxantrone dihydrochloride] (hit class: G1-phase inhibitor)", "percent cells in G2/M phase": 0.73}, {"smiles": "Cc1ccc(-c2cc(-c3ccccc3Cl)[nH]n2)c(O)c1", "note": "(hit class: G1-phase inhibitor)", "percent cells in G2/M phase": 17.1}, {"smiles": "C[C@@H]1CCC[C@H](C)N1NC(=O)c1ccc(Cl)c(S(N)(=O)=O)c1", "note": "[Clopamide] (hit class: G1-phase inhibitor)", "percent cells in G2/M phase": 15.9}, {"smiles": "Cn1c(SCc2ccccc2)nc2ccccc2c1=O", "note": "(hit class: S-phase inhibitor)", "percent cells in G2/M phase": 15.4}]}]}
